# Assay results taken from article PMC12136788.
# Residue numbers refer to the chain shown, from its start. The full ranking holds about 24,000 sequences; the median of “enrichment r” is about 0.99, and the highest 2% start at about 3.7. The entries come from a sample that favours the highest values as a whole.
# T1: UNK ZnF1-3 (human, UniProt Q9C0B0 31-174)
# T1 sequence: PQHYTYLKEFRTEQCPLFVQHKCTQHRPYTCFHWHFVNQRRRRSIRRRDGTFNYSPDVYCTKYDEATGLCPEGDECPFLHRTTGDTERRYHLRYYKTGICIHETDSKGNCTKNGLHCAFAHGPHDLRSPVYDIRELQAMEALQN
# B1: chr15:12269436:12269437:+_ENSMUSG00000022200_ENSMUST00000059680|mus_mus|motif|central (ssRNA)
# RNA: GGGAGUUCUACAGUCCGACGAUCUAAAAGACUUUUUCUUCUCAUUCCACAAGCCUCUAACUGUAACCUUCCUCUCAAAGCGGAUUCAAUUAACAUACAGCCACGUAAUCCAGAUGAUAUACAGUCAUUCCAAAAUGAUGUGUACAACAGAGGAUUGAGCAUCA
# B2: chr2:27118074:27118075:-_ENSMUSG00000009621_ENSMUST00000056176|mus_mus|FALSE|FALSE (ssRNA)
# RNA: GGGAGUUCUACAGUCCGACGAUCCACAGAUAUAUAAUGGGAGACUUAGAUGAAAUAAUUACAACUUCCCCUCCCCCUUCUAAAAUACAAACAGAUAAAACAUAACAGGACAAAAAAAGCUACAACAACAGAAAAACAAACAGACAACAGAGGAUUGAGCAUCA
# B3: chr1:235506153:235506154:+_ENSG00000152904_ENST00000391855|hu_mus|FALSE|FALSE (ssRNA)
# RNA: GGGAGUUCUACAGUCCGACGAUCGAAGACAGCUACACUUACAUAUAAUAAAUAAAUCUUAAAAAAAAAAAAAAGAAAAGAUAAAUGGGAUGAAGCCACUCCUCAUUUUCAACUGAAAGAAGCUACUGAGUCUAAUCCAGAAAGCAACAGAGGAUUGAGCAUCA
# B4: chr16:94690093:94690094:+_ENSMUSG00000040785_ENSMUST00000117648|mus_hu|mus_mus_mus_hu_True|1_48 (ssRNA)
# RNA: GGGAGUUCUACAGUCCGACGAUCGGGCUGGGAUGACGGACACACAGCCUCGAUUCCAGGGGGAAAAAGUCUUAGUCGAUACUAAUUUAAAAAGUAUAAUGAUUUUUGAAAAUCAGAUUACAUCUAUAAAAGAUGAAAGCACUUCAACAGAGGAUUGAGCAUCA
# B5: chr2:27118074:27118075:-_ENSMUSG00000009621_ENSMUST00000056176|mus_mus|motif|central (ssRNA)
# RNA: B2 RNA with U80G, A81G
# B6: chr5:145543945:145543946:-_ENSG00000133706_ENST00000545646|hu_hu|hu_hu_hu_mus_True|1_108 (ssRNA)
# RNA: GGGAGUUCUACAGUCCGACGAUCCUGAAUAGCCAGUGGUGGGAAAUAAUCAAGCCAGUGCUCUGCUUCAGAAAACUUCACUAUGUCGUCAUCAGAGAGCCCAAGGGAUUUCAUAAUGUCCCACUGGUACUUAGAAGAUCCAGCCAACAGAGGAUUGAGCAUCA
# B7: chr14:62194323:62194324:+_ENSG00000100644_ENST00000337138|hu_mus|motif|central (ssRNA)
# RNA: GGGAGUUCUACAGUCCGACGAUCUCUUUCAUCACAGUAAGAAAAUUUCAUAUCGAGGCUGUGUCGACUGAGAAAUGUCUUGCGGUCGGAAGGAAUUUCAAUAUUUGACGGAUGAGGAAUGGGUUCACAAAUCAGCACCAAGCACAACAGAGGAUUGAGCAUCA
# B8: chrX:15845472:15845473:-_ENSG00000182287_ENST00000329235|hu_mus|motif|central (ssRNA)
# RNA: GGGAGUUCUACAGUCCGACGAUCCCACAAGAAGUCAUCAGCAAGGGAGGACAGUUAUGUCAGUCCAAUUUCUUCAAGAACACGGCGUGGGGUUUCAGCUUCUUUUGCAUCCUCCUGCAGGAGAUCGGCCUGCUCAAUUGCUUUCAACAGAGGAUUGAGCAUCA
# B9: chr17:8508246:8508247:-_ENSG00000133026_ENST00000269243|hu_hu|motif|central (ssRNA)
# RNA: GGGAGUUCUACAGUCCGACGAUCGUACAUUUCAAUAAUAUUCUCAGAGUAAAUUGGAAGAUUCUUGUAAGGGUUUAUAACGGCACAGAAGAGUCCAGAAUAAGUAUAGAUUAGUCCUGAAUAGUAGCGAUCCUUCAGAUUAUGCAACAGAGGAUUGAGCAUCA
# B10: chr18:86887116:86887117:+_ENSMUSG00000024647_ENSMUST00000068423|mus_mus|FALSE|FALSE (ssRNA)
# RNA: GGGAGUUCUACAGUCCGACGAUCCGCGUCAGCUCCGCCAUUGUUAAGGGAUUCAUGAGCAAUGAGCAAUGCCAGGUUACUAAGGGAUCCCAGAGAAUAAAUUAAAAAAAAAAAAAAAUGAAAUCCACGUUGCAAGUUUGAAGCCAACAGAGGAUUGAGCAUCA
# B11: chr17:39847130:39847131:+_ENSG00000173812_ENST00000469257|hu_mus|motif|central (ssRNA)
# RNA: GGGAGUUCUACAGUCCGACGAUCAUUACAUUAUACAAGCUGUGAGGUUUUUAAACUUGUGACAAGGGACAGAAGGGAAAUUCGGCUCAUUGCAAGGAAAUCCUCACUUAAGCUUCAGAGAGCCACAAGCACUUAAAACCCAUGCAACAGAGGAUUGAGCAUCA
# B12: chr18:86887116:86887117:+_ENSMUSG00000024647_ENSMUST00000068423|mus_mus|motif|central (ssRNA)
# RNA: B10 RNA with U80G, A81G
# B13: chr19:7360422:7360423:-_ENSMUSG00000024969_ENSMUST00000032557|mus_mus|FALSE|FALSE (ssRNA)
# RNA: GGGAGUUCUACAGUCCGACGAUCAUAAGGAGGACUGCCACAGAAAGUAUCCAGCUUGUUCCCAAAGGUGAAUUCGUUGCUAAAGCCAAAGUCUGCAAUCUUGAUGUUCAUAUCAGCAUCCAGGAGCAGGUUUUCUGCCUUUAGCAACAGAGGAUUGAGCAUCA
# B14: 75584029_75587226_729_CDS_ENSG00000119638_ENST00000238616|human|control|control (ssRNA)
# RNA: GGGAGUUCUACAGUCCGACGAUCCGUCUCAGCCAUGGAAUACUCAGAAUUAAGUUUCUUUGCUAGGCCAUAAUCUCCAAGUUUUAUCAGGUUUGCCUUGGUCAGAAAAAUAUUUAAUGUCUUUAUAUCUCUAUGAAGGAUUCCCAACAGAGGAUUGAGCAUCA
# B15: chr5:56168760:56168761:+_ENSG00000095015_ENST00000399503|hu_hu|motif|central (ssRNA)
# RNA: GGGAGUUCUACAGUCCGACGAUCUCUAGAAAAUAAGCAGCCAACGAGUUCCAUUCCAAACACCUGAAUCCAUGGCUCAGCGGAAUCUUUGUAAGCAGGAGGGAUUUGCUGAGUUCCAUAAUGAGUAAGGUUAAAAUUGCUCUCCAACAGAGGAUUGAGCAUCA
# B16: 9136497_9143069_760_3pUTR_ENSMUSG00000033499_ENSMUST00000091829|mouse|control|control (ssRNA)
# RNA: GGGAGUUCUACAGUCCGACGAUCCAGAAUUCCAAUGUUUUUUUAAGUACUUCCCGAGGGUCUUCCUGGCUUUCUGGUUGAGACUCAUUUCCUCCCGUAUCGUUGUUCUCAGGCAGAGGUUCAUAUUCUGAAUGGUCCAGAGCCCAACAGAGGAUUGAGCAUCA
# B17: 40924096_40924216_925_3pUTR_ENSMUSG00000028423_ENSMUST00000098143|mouse|control|control (ssRNA)
# RNA: GGGAGUUCUACAGUCCGACGAUCUCGUUGGUCUUUCUCUAAGAUUAUCCUUUGGAAUGGGGGACAUGUUGGUUUUGGGCCCUGCAUUUAUAUGCCGCUGACUCUCCUGUUUUGGUGGGUUCCUGCCUGGCCGUGGUCUGGCCCCAACAGAGGAUUGAGCAUCA
# B18: chr14:89307221:89307222:+_ENSG00000165533_ENST00000346301|hu_mus|hu_hu_hu_mus_False|98_98 (ssRNA)
# RNA: GGGAGUUCUACAGUCCGACGAUCUCCUGUUUGGUUAGUUCCAGGGAGCUUCAAAGAUGUGCCAGGGCGUGGGACCUGAGCAAUAGCAUUUUCAUCCAGGAUCAUUUCAGCAAUUCCUUCCUGGUCCACAUCAAUUUCAUCUAUCAACAGAGGAUUGAGCAUCA
# B19: chr7:151048522:151048523:+_ENSG00000013374_ENST00000566856|hu_mus|motif|central (ssRNA)
# RNA: GGGAGUUCUACAGUCCGACGAUCCUGUUUCUUAUUUAUUACGAUCUUGAUGUAAUUUUCUUGAAAUCCGAAAGUUUCAGCGGUUUGACACCUCAGGUCUCUACCAGUGACAUGCAAGCGGGUCUCCAACAAGCUUUUCUUAUCCAACAGAGGAUUGAGCAUCA
# B20: chr2:29001751:29001752:+_ENSG00000213639_ENST00000296122|perfect_dup|motif|central (ssRNA)
# RNA: GGGAGUUCUACAGUCCGACGAUCAGCCAAUAGCAAACAAAUGGUUUCCAAAGACUGCUUUCCUCUGUCCACAUAAUCUCCGGAGAAAAGAUAGUUGGCUUCUGGUGGGAAACCUCCAUAUUCAAAUAAUCUCAGUAAAUCUGUCAACAGAGGAUUGAGCAUCA
# B21: chr18:33597908:33597909:-_ENSMUSG00000042834_ENSMUST00000171533|mus_mus|FALSE|FALSE (ssRNA)
# RNA: GGGAGUUCUACAGUCCGACGAUCUACAUCAAAAGAGUACAUGGGUAAAAUAUAGAUAUACAGACAAUUGAUGAACAUAAACUACUAGGCUUGUUACAUCUAAAUGAAGAAAAAAAAAAACCGUGGGGGGGACUCUCAGCCUCUCAACAGAGGAUUGAGCAUCA
# B22: chr2:160775391:160775392:-_ENSMUSG00000057133_ENSMUST00000039782|mus_hu|motif|central (ssRNA)
# RNA: GGGAGUUCUACAGUCCGACGAUCAAUGAGUCCAGGAGAUACUCCUGGGAUGAGAAAUGGGUUAAAAGCCACAGGACGGCGGGUAGUUAUUGCAGGUUCAGACUGAUCAGAAAAUGGACCUGGACCAGGCUUGUCCUCAGCUAACAACAGAGGAUUGAGCAUCA
# B23: chr2:160775391:160775392:-_ENSMUSG00000057133_ENSMUST00000039782|mus_hu|FALSE|FALSE (ssRNA)
# RNA: B22 RNA with G77U, G78A, G80U, G81A
# B24: chr18:33597908:33597909:-_ENSMUSG00000042834_ENSMUST00000171533|mus_mus|motif|central (ssRNA)
# RNA: B21 RNA with U82G, A83G, U85G, A86G
# B25: chr1:38489269:38489270:+_ENSG00000183520_ENST00000537711|hu_hu|FALSE|FALSE (ssRNA)
# RNA: GGGAGUUCUACAGUCCGACGAUCUUUGAAGUUACUAGAAAACGACAACAGAUUUUUGAUACAGAAUGACAAGGCUUAUCUAUAACACGUCAACGUUUUCGACGACUCUGAAAUUUAUAAAUAGCUGGGGAGUUCACCGUUUCUCAACAGAGGAUUGAGCAUCA
# Target: T1, UNK ZnF1-3
# Experiment: nsRBNS (natural sequence RNA bind-n-seq); RBNS binding buffer (assumed for nsRBNS): 25 mM Tris pH 7.5, 150 mM KCl, 3 mM MgCl2, 0.01% Triton X-100, 500 ug/ml BSA, 20 U/ml SUPERase-In, 4 C; UNK is unkempt and MSI1 is Musashi-1; names of the RNAs are library labels; protein concentration not given here; high values mean tight binding
row,Binder,binding signal [enrichment R]
1,B1,0.956
2,B2,4.31
3,B3,20.8
4,B4,0.785
5,B5,3.78
6,B6,1.11
7,B7,1.84
8,B8,1.01
9,B9,1.92
10,B10,6.14
11,B11,1.49
12,B12,8.87
13,B13,0.665
14,B14,1.02
15,B15,1.25
16,B16,0.744
17,B17,0.527
18,B18,0.79
19,B19,0.692
20,B20,1.36
21,B21,7.83
22,B22,1.1
23,B23,0.911
24,B24,6.83
25,B25,1.2
